Shown are actives, neighbours in structure and some others; about 2.8% of the full set was active somewhere.
FXN GAA850 act: activators of GAA850 frataxin (FXN) promoter | HEK293 lucGAA850 FXN promoter luciferase reporter, 24 h; percent of 10 µM SAHA response | activation, % at 6 µM | hit rate 0.56% among 360,000 | AID 540364;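 active = activation above the average of all compounds screened plus 3 SD, cutoff fixed separately per campaign, cut at about 7.5% in these data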;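 also: 0% = DMSO wells and 100% = 10 µM SAHA wells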
esBAF inh: blocks esBAF chromatin remodeling in mouse ES cells | Bmi1-luciferase knock-in reporter, 24 h; 100% = twice the neutral-well signal | reporter increase, % at 12.5 µM | hit rate 2% among 350,000 | AID 602393; in the data active = activation above about 40%; inconclusive = no clear call, values can overlap the other calls;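 also: 0% = median of the plate's neutral control wells and 100% = double that signal; a rise in the Bmi1 reporter signal indicates esBAF inhibition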
MITF act: MITF TRPM1 promoter activation in melanoma cells. activation, % at 12.5 µM. SK-MEL-5 TRPM1-promoter luciferase, 24 h; % of positive control, neutral wells = 0. hit rate 0.75% among 300,000;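 active = mean activation of at least 80% with every replicate also reaching 80%; inconclusive = mean reaches 80% but some replicate falls short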;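 also: 0% = neutral control wells and 100% = parthenolide positive control wells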
Wnt act: Wnt/beta-catenin pathway activation; Wnt/beta-catenin reporter cell assay, activator, plate reader; activation, % at 9.35 µM; hit rate 1.2% among 300,000; AID 743398; in the data active = activation above about 30%, passing the limit was not always enough; inconclusive = no clear call, values can overlap the other calls;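 also: 0% = neutral control wells and 100% = positive control wells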
Ring1 derepress: esBAF inhibition confirmed by Ring1 de-repression; shares compounds with esBAF inh; 550 tested, under 10 active; fold change at 33 µM; mouse ESC E14, Ring1 mRNA RT-qPCR fold change;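 active = Ring1 gene expression raised more than 2-fold over untreated cells in both replicates at either tested dose; inconclusive = only one replicate above 2-fold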;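 also: Ring1 transcript normalised to actin housekeeping signal by TaqMan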
esBAF Fgf4 qPCR: esBAF inhibition confirmed by Fgf4 repression | Fgf4 expression fold change at 33 µM | mouse ESC E14, Fgf4 mRNA qPCR fold change; hits give low values | AID 743177 | shares compounds with esBAF inh | hit rate 4% among 550;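 active = Fgf4 expression under 0.8 fold of control in both repeat measurements at one or both tested doses; inconclusive = under 0.8 fold in just a single repeat measurement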;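 also: Fgf4 transcript normalised to actin in duplex TaqMan qPCR; cells exposed to compound for 24 h before lysis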
esBAF Bmi1 qPCR: esBAF inhibition confirmed by Bmi1 de-repression. fold change at 33 µM. AID 743180. 550 tested, under 10 active. shares compounds with esBAF inh. mouse ESE14 ES cells, Bmi1 mRNA qPCR fold; hits give high values;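 active = Bmi1 expression fold change above 6 at either tested concentration, seen in replicate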;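 also: higher fold means more Bmi1 de-repression and stronger esBAF inhibition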
A549 cytotox: kills or reduces viability of A549 cells. A549 cytotoxicity, plate reader. 550 tested, under 10 active. shares compounds with esBAF inh. cell viability change % (negative = cytotoxic), % at 25 µM, hits read low; call rule not given here
HepG2 cytotox SP: cytotoxicity in HepG2 cells | hit rate 4% among 550 | activity change, negative = inhibition, % at 25 µM | shares compounds with esBAF inh | plate reader; hits give low values | AID 743189; in the data active = activity change below about -50%
HEK293 cytotox SP: kills or reduces viability of HEK293 cells; activity change, negative = inhibition, % at 25 µM, hits read low; hit rate 3% among 550; HEK293 cytotoxicity, plate reader; shares compounds with esBAF inh; in the data active = activity change below about -38%, passing the limit was not always enough
An asterisk follows results filed as active; ? = inconclusive; / = not tested or not shown.

SMILES	FXN GAA850 act	esBAF inh	MITF act	Wnt act	Ring1 derepress	esBAF Fgf4 qPCR	esBAF Bmi1 qPCR	A549 cytotox	HepG2 cytotox SP	HEK293 cytotox SP
C/C(=N\O)c1ccc2c3ccccc3n(C)c2c1	2	58*	23	4	1.2	0.98	1	-13	3	-10
Cc1sc(NC(=O)c2cccs2)nc1-c1ccccc1	-1	64*	/	47*	2.5*	0.96	2.5	-5	12	10
COc1ccc(-c2csc(C(O)c3ccccc3)n2)cc1 (configuration not stated)	4	92*	/	-3	1.4	?	1.6	-2	4	-10
COc1cccc(NC(=O)C(=O)NCCC2CCCCN2S(=O)(=O)c2ccccc2)c1 (configuration not stated)	3	79*	110*	-3	0.99	0.94	1.8	-9	-33	-15
CC(=O)Oc1ccc2cc(-c3ccccc3)c(=O)oc2c1	2	60*	60	15	1.3	0.89	1.6	-14	-7	3
Cc1cc(OCC(=O)Nc2ccc3c(c2)OCCO3)cc(C)c1Cl	-1	/	-9	-2	/	/	/	/	/	/
CCN(C(=O)CN1C(=O)S/C(=C\C=C\c2ccccc2)C1=O)C1CCS(=O)(=O)C1 (configuration not stated)	6	55*	11	4	0.97	?	2	-1	-27	4
COc1ccc(-c2csc(Nc3cc(C)ccn3)n2)cc1C	4	46*	19	13	1.3	?	1.4	-6	-20	-9
Cc1ccc(C(=O)NNC(=S)NC(=O)c2ccccc2)cc1	1	/	15	0	/	/	/	/	/	/
CCN(CC)S(=O)(=O)c1cccc(-c2cn3cc(C)ccc3n2)c1	1	65*	68	/	1.1	0.77*	2	0	-49	-15
CN(Cc1nccs1)C(=O)c1ccc2nc(Cc3ccccc3F)oc2c1	5	67*	113*	26	1.2	0.94	1.4	-6	-18	-12
C[C@@H]1CN([C@@H](C)CO)S(=O)(=O)c2ccc(-c3cccnc3)cc2O[C@@H]1CN(C)C	/	4	/	/	/	/	/	/	/	/
C[C@H](CO)N1C[C@H](C)[C@@H](CN(C)C(=O)Nc2ccccc2)Oc2ccc(NC(=O)Nc3ccc(F)cc3)cc2CC1=O	/	2	/	/	/	/	/	/	/	/
CC1CCCN(C(=O)CNC(=O)c2sc3ccccc3c2Cl)C1 (configuration not stated)	6	82*	126*	24	0.95	1	1.3	0	2	-7
Cc1cc(NC(=O)/C=C/c2ccc(F)cc2)n(-c2nc3ccccc3[nH]2)n1	0	/	31	-2	/	/	/	/	/	/
COc1ccc(C(=O)c2c3ccc(OC)cc3[n+]([O-])n2CCCC(N)=O)cc1	0	0	-4	2	/	/	/	/	/	/
Cc1noc(C)c1NC(=O)N(C)C[C@@H]1OCCCC[C@@H](C)Oc2ccc(NC(=O)CCC(F)(F)F)cc2C(=O)N([C@H](C)CO)C[C@H]1C	/	9	/	/	/	/	/	/	/	/
